A3G deaminase = APOBEC3G (human) deaminase inhibition; Q9HC16; recombinant A3G, ssDNA deamination FAM/TAMRA fluorescence; inhibition, % at 20 µM; 330,000 compounds, 0.28% hits; AID 493012;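 active = inhibition of at least 40% at 20 µM, with no more than 30% in the related APOBEC3A deaminase screen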;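 also: plate controls were DMSO wells with A3G for no effect and wells lacking A3G enzyme for full effect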
Target sequence (Q9HC16 whole entry, looked up): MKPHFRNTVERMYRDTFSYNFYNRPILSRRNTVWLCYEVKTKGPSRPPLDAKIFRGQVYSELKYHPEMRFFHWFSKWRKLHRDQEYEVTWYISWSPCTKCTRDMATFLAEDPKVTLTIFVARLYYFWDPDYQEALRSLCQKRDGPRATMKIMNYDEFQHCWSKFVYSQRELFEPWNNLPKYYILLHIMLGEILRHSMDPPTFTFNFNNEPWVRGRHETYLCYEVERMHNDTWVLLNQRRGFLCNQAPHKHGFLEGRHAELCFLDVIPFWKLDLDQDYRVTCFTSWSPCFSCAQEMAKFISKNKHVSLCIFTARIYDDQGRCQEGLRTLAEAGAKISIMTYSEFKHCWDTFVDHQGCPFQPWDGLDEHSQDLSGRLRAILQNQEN
A3A deaminase = blocks human APOBEC3A ssDNA deamination; 330,000 compounds, 0.41% hits; recombinant A3A, FAM/TAMRA ssDNA deamination fluorescence; AID 493011; inhibition, % at 20 µM;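 active = at least 40% inhibition at 20 µM here, with at most 30% in a related deaminase screen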;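 also: plate controls were A3A with DMSO for no effect and wells lacking A3A enzyme for full effect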
Target sequence (P31941 whole entry, looked up): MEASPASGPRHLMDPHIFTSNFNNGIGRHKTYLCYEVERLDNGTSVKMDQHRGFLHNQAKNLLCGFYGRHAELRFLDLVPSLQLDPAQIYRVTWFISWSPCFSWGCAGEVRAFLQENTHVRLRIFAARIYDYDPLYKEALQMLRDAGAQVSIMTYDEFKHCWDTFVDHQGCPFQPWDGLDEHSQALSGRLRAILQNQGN
NALP1 inh = inhibitors of NALP1 inflammasome in yeast | S. cerevisiae NALP1/ASC/caspase-1 growth, X-gal OD620, 72 h | inhibition, % at 10 µM | 280,000 compounds, 0.61% hits; in the data active = inhibition mostly above about 24%, no sharp cut-off; inactive = mostly below about 32%
PolyA inhibitor = blocks polyadenylation in yeast reporter cells | S. cerevisiae SKY197-pL101 polyadenylation reporter, beta-gal luminescence; efflux-impaired pdr1/pdr3 knockout yeast; score 100 = 6 SD above DMSO | activity score, % at 12 µM | 300,000 compounds, 0.02% hits | AID 1875;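 active = lowest replicate activity score at least 50, where 100 means six control SD above control mean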;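 also: yeast exposed to compound for 9 h at 30 °C; higher score means more reporter readthrough which indicates perturbed polyadenylation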
A3A conf = confirmation of human APOBEC3A DNA deaminase inhibitors | shares compounds with A3A deaminase | recombinant A3A, ssDNA deaminase UDG fluorescence assay | inhibition, % at 20 µM | 1,400 compounds, 63% hits | AID 493151;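 active = inhibition reaching a set limit, 80% of the first screen's cutoff, at 20 µM in any replicate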;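 also: plate controls were DMSO wells with A3A for no effect and wells lacking A3A enzyme for full effect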
UDG ctr A3A = counter-screen for APOBEC3A inhibitors: UDG; shares compounds with A3A deaminase; UDG counterscreen, FAM/TAMRA uracil oligo fluorescence; inhibition, % at 20 µM; 1,000 tested, under 10 active; AID 504714; call rule not given here
* = called active by the depositor; ? = inconclusive; . = no result shown. This is a sample that favours compounds with a hit; in the whole collection about 1.2% have one here.

SMILES | A3G deaminase | A3A deaminase | NALP1 inh | PolyA inhibitor | A3A conf | UDG ctr A3A
NC(=O)NC(Cc1ccccc1)C(=O)NCCCSc1ccccc1 (stereo not given) | -3.1 | -1.3 | 17.6 | -3.6 | . | .
O=Cc1cc(-c2ccccc2)[nH]c1-c1ccccc1 | -9.6 | -1.9 | 13.0 | 3.0 | . | .
C/C(=N\NC(=O)CN1CCCCC1)c1ccccc1O | 10.6 | 40.5* | -23.1 | -6.7 | 20.4 | .
CCOC(=O)C1CCN(S(=O)(=O)c2ccc3c(c2)CCCN3C(C)=O)CC1 | -0.5 | 1.5 | 40.5 | 4.8 | . | .
CCCCn1c(N)c(-c2nc3ccccc3o2)c2c([N+](=O)[O-])nn(C)c(=O)c21 | 7.6 | 52.8* | 23.3 | 12.6 | 0.9 | .
CCCc1ccc(NC(=O)C2CCCN(c3cnccn3)C2)cc1 (stereo not given) | 0.1 | -1.2 | 22.4 | -7.5 | . | .
c1ccc2c(N3CCCCC3)nc(N3CCCCC3)nc2c1 | 2.9 | 0.8 | 25.0 | 2.2 | . | .
Cc1ccc(-c2c(C)cc3oc(=O)cc(-c4ccccc4)c3c2C)cc1 | 1.7 | 0.8 | . | . | . | .
Cn1c(=Nc2ccc(N3CCOCC3)cc2)ccc2ccccc21 | 20.3 | 54.3* | -2.2 | -13.4 | 20.9 | .
COc1ccc(CN(C)C(=O)CCCNC(=O)c2ccc(Cl)cc2)cc1 | 7.5 | 45.5* | 22.2 | -10.5 | 31.4 | .
O=C(c1cc2cc([N+](=O)[O-])ccc2oc1=O)n1cccn1 | 21.4 | 58.8* | 12.4 | -12.7 | 38.9* | .
CCn1c(SCC(=O)Nc2ccc(OC)cc2)nnc1-c1ccco1 | -8.5 | -7.1 | 2.3 | 17.2 | . | .
COc1ccc(N2CCN(C(=O)CCS(=O)(=O)c3ccc4c(c3)NC(=O)CO4)CC2)cc1 | -5.6 | -3.5 | 8.1 | 9.1 | . | .
N#CCSc1ccccc1NC(=O)COC(=O)CCN1C(=O)C2CC=CCC2C1=O (stereo not given) | -6.7 | -2.4 | . | . | . | .
CC(C)C(NC(=O)c1ccc2c(c1)OCO2)C(=O)N/N=C\c1ccco1 (stereo not given) | 13.8 | 47.6* | 10.7 | 14.2 | 52.2* | -1.7
O=C(Nc1ccc2ncccc2c1)c1ccccc1Cl | 6.3 | 46.1* | -4.5 | 12.2 | 74.6* | -2.2
COc1ccc(C(CC(=O)N2CCOCC2)c2c(OC)cc(OC)c3c(-c4ccccc4)cc(=O)oc23)cc1 (stereo not given) | 11.1 | 60.5* | 15.8 | ? | 47.6* | -2.4
COc1ccc(NC(=O)C(=O)N2N=C3CCCCC3C2(O)C(F)(F)F)cc1 (stereo not given) | 10.0 | 55.4* | -16.4 | 13.6 | 54.4* | -1.0
O=C(/C=C\c1ccc(-c2ccccc2)o1)c1ccccc1 | 11.8 | 48.0* | 41.0 | 31.0 | 11.1* | -2.7
Cc1nnc(SC(C)C(=O)Nc2nccs2)s1 (stereo not given) | 5.4 | 71.4* | 1.6 | . | 12.7 | .
C#CCSc1nc(Cc2ccc(Cl)cc2)nc2ccccc12 | -2.4 | 47.8* | 7.9 | -23.2 | -4.6 | -1.9
CN(CC(=O)Nc1c(Cl)cccc1Cl)C(=O)CNC(=O)c1ccc2ccccc2c1 | -7.7 | 42.1* | . | 16.9 | -3.9 | 1.5
Cc1onc(-c2ccccc2Cl)c1C(=O)Nc1ccc(Cl)cn1 | 15.5 | 59.7* | 6.4 | -0.6 | 0.7 | .
CC(C)(C)c1cc(C(=O)NNC(=O)Nc2ccccc2)n(Cc2ccccc2)n1 | -3.9 | 61.1* | -11.3 | 10.2 | 1.1 | 2.2
COc1ccc(NC(=O)COc2ccc(/C=C/c3cc[n+](C)cc3)cc2OC)cc1 | 6.5 | 52.0* | -1.6 | 13.2 | 75.9* | 2.8
SMILES | A3G deaminase | A3A deaminase | NALP1 inh | PolyA inhibitor | A3A conf | UDG ctr A3A
O=C(CCc1ccc(S(=O)(=O)N2CCOCC2)cc1)Nc1ccc2c(c1)OCCO2 | -9.8 | 1.5 | -0.7 | 8.2 | . | .
CSCCOC(=O)c1[nH]c2c(c1C)C(=O)CC(c1ccco1)C2 (stereo not given) | 22.3 | 43.8* | 24.1 | 2.1 | 39.2* | 0.4
Cc1ccc(S(=O)(=O)N(CC(=O)O)Cc2ccco2)cc1 | 12.3 | 51.6* | . | 6.5 | 56.3* | 0.9
O=C(CNC(=O)c1cccs1)N/N=C/c1ccccc1[N+](=O)[O-] | -6.7 | -3.0 | 2.5 | -4.6 | . | .
Cc1nc2ccccc2c(C)c1CC(=O)N(CC(C)C)c1c(N)n(Cc2ccccc2)c(=O)[nH]c1=O | -2.3 | 0.1 | . | 11.2 | . | .
CCn1c(SCC(=O)N2CCCCC2)nnc1-c1ccc(S(=O)(=O)N2CCN(C)CC2)cc1 | -3.4 | -1.9 | 14.3 | -4.5 | . | .
O=C(COc1ccc(C(=O)c2ccccc2)cc1)Nc1ncccc1O | -7.9 | -1.9 | 12.6 | 7.4 | . | .
CN(Cc1nccs1)C(=O)C1CCC(=O)N(CCCc2ccccc2)C1 (stereo not given) | -4.6 | -0.5 | -1.4 | 0.8 | . | .
COc1ccc(C(=O)C2CCCN(Cc3cc(C)c(O)c(C)c3)C2)c(OC)c1 (stereo not given) | 24.8 | -5.2 | 28.8 | -4.5 | . | .
COc1ccc(C2Nc3cccc4cccc(c34)N2)cc1 | -1.5 | -1.2 | 5.2 | 5.2 | . | .
CC1CCCCC1NC(=O)CN1C(=O)NC(C)(c2cc(F)ccc2F)C1=O (stereo not given) | 0.9 | 1.2 | . | . | . | .
COc1cc(/C=C/c2cccc[n+]2C)ccc1OCC(=O)Nc1ccccc1 | 21.8 | 73.3* | 13.2 | 23.6 | 79.2* | 2.5
c1ccc2c(c1)ncn2Cc1nnc2sc(-c3ccncc3)nn12 | 34.1 | 4.6 | 18.0 | 4.3 | . | .
Cc1ccc(S(=O)(=O)N(C(=O)c2ccncc2)c2ccc(OC(=O)c3ccncc3)c3ccccc23)c(C)c1 | -0.3 | 3.5 | 5.8 | 10.0 | . | .
CC(C)C(CO)N1CCN(Cc2ccccc2)CCC1=O (stereo not given) | 9.5 | 61.4* | 1.0 | 8.5 | 51.3* | 3.8
Cc1ccc(S(=O)(=O)c2ncccc2N)cc1 | -9.3 | -4.9 | -3.3 | 4.6 | . | .
CC12CC3(C)CC(C)(C1)CC(C(=O)NCC(=O)O)(C2)C3 | -10.3 | 49.9* | 11.4 | 2.8 | -9.3 | -2.5
N#CCC(=O)NNC(=S)NC(=O)C(c1ccccc1)c1ccccc1 | -6.7 | -0.3 | 0.7 | -6.8 | . | .
CN(C)CCCN(C(=O)/C=C/c1cccs1)c1nc2ccc(F)cc2s1 | -7.5 | -2.8 | 36.2 | 10.5 | . | .
CCc1ccc(NC(=O)c2ccc(-n3cncn3)c([N+](=O)[O-])c2)cc1 | 15.3 | 41.1* | . | -1.8 | 5.4 | .
CCOC(=O)[C@@H]1[C@H]2COc3ccc(Br)cc3[C@@H]2N2C(=O)N(c3cccc(Cl)c3)C(=O)[C@]12C | 9.2 | -0.8 | . | 6.6 | . | .
CCCCCCNC(=O)c1cc(-c2ccco2)nc2ccccc12 | 20.9 | 61.6* | 5.7 | 8.5 | 54.1* | -0.1
COc1ccc(-n2cccc2C=O)cc1 | -8.6 | -2.9 | 19.9 | 7.7 | . | .
Cc1cccc(NC(=O)C2CCN(S(=O)(=O)c3cccc4nonc34)CC2)c1 | -2.7 | 1.4 | 19.5 | 1.6 | . | .
COc1ccc(NC(=O)COc2ccc(/C=C/c3cccc[n+]3C)cc2OC)cc1 | 26.2 | 86.0* | -1.0 | 4.4 | 74.6* | -1.3
